Source: PubChem BioAssay (EPA / NIEHS)
Active and inactive are the calls of the source. The calls were made as follows: active = hit-call score of the fitted dose curve at least 0.9, where 1 is the maximum; inactive = score below 0.9.

Test: CCTE_Shafer_MEA_acute_firing_rate_mean: CCTE's Neural Acute Assay for Mean Firing Rate, Shafer Lab (AID 2284009);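 also: analyzed for loss of signal so actives lower firing rate relative to DMSO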
In short: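 Percent change in well-mean firing rate was derived from extracellular spikes detected at 8x rms noise (300-5000 Hz band-pass) before and after a 40-min compound exposure. Cultures were primary rat cortical neurons, tested at 0.03-40 uM.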

SMILES | outcome | AC50
CC[C@H]1OC(=O)[C@H](C)[C@@H](O[C@H]2C[C@@](C)(OC)[C@@H](O)[C@H](C)O2)[C@H](C)[C@@H](O[C@@H]2O[C@H](C)C[C@H](N(C)C)[C@H]2O)[C@](C)(O)C[C@@H](C)C(=O)[C@H](C)[C@@H](O)[C@]1(C)O | inactive | –
Cn1c(=O)c2c(ncn2C)n(C)c1=O | inactive | –
CC[C@H]1CC[C@H](NCc2cc3c(cc2OC)[C@H]2C[C@H]2C(=O)N3C)[C@H](c2ccccc2)N1 | – | 3.07 µM (active)
COc1cccc(-c2ccc(/C=C\CN3CCCCCC3)cc2Cl)c1 | – | 3.65 µM (active)
COc1ccc2sc(C(=O)Nc3nnn[nH]3)c(OC(C)C)c2c1 | inactive | –
O=C(O)CCN(C1(C(=O)NO)CCCC1)S(=O)(=O)c1ccc(Oc2ccc(F)cc2)cc1 | inactive | –
CCCCCCCCCCCCc1ccccc1 | inactive | –
CC(C)=CCCC(C)=CC=O | inactive | –
CCCCC(CC)COC(=O)CCCCCCCCC(=O)OCC(CC)CCCC (configuration not stated) | inactive | –
On1ccccc1=S | inactive | –
Cn1cnc([N+](=O)[O-])c1Sc1ncnc2nc[nH]c12 | inactive | –
O=P(OC(CCl)CCl)(OC(CCl)CCl)OC(CCl)CCl | inactive | –
